# Source: PubChem BioAssay (Tox21)
# Several values for one entry are separate records, joined by “and”; a condition that tells them apart may be missing. Equal values may be shown once. Results filed as inconclusive are left out. A call without a number means that no potency is given here. A number with no mark means an inactive call. Activity calls are given as the source filed them. The call rests on the fitted dose curve; in most records, active means well fitted cell-killing curve with a large enough effect in the repeat runs; inconclusive means weak or mixed curves, or effect the other way; inactive means no such curve, though single readings can be large or run the other way.
# Assay: qHTS assay to identify small molecule antagonists of the progesterone receptor (PR) signaling pathway - cell viability counter screen (AID 1346798); further: nearly all actives have a fitted effect of over 50% in size
# Conditions: PR-UAS-bla HEK293T viability, CellTiter-Glo luminescence, 16 h; series mostly up to 42.5 µM
# Text: National Center for Advancing Translational Sciences [NCATS]
# NIH Chemical Genomics Center [NCGC]
# U.S. Environmental Protection Agency [EPA]
# National Institutes of Environmental Health Sciences [NIEHS]
# National Toxicology Program [NTP]
# U.S. Food and Drug Administration [FDA]
# Progesterone receptor (PR), a nuclear hormone receptor, plays an important role in development, metabolic homeostasis and reproduction. It is activated by the steroid hormone progesterone. Endocrine disrupting chemicals (EDCs) and their interactions with steroid hormone receptors like PR causes disruption of normal endocrine function. To identify the compounds that inhibit PR signaling, a PR-UAS-bla GripTite cell line i.e. PR-UAS-bla HEK293T (Invitrogen, Carlsbad, CA, USA) containing a beta-lactamase reporter gene under the control of an UAS response element was used to screen Tox21 10K compound library. The cytotoxicity of the Tox21 compound library against the PR-bla cell line was tested in parallel by measuring the cell viability using CellTiter-Glo assay in the same wells.
# Tox21 Assay Protocol Summary:
# PR-UAS-bla HEK293T cells were dispensed at 3,000 cells/4 uL of assay medium containing 2% charcoal stripped FBS per well into black wall/clear-bottom 1536-well plates using a Multidrop Combi (ThermoFisher Scientific, Waltham, MA) dispenser. After the assay plates were incubated at a 37C and 5% CO2 for 4 hr, 23 nL of compounds dissolved in DMSO, positive controls or DMSO only was transferred to the assay plate by a Pintool station (Kalypsys, San Diego, CA), followed by addition of 1 uL of R5020 in assay medium using a Flying Reagent Dispenser (FRD, Aurora Discovery, San Diego, CA). The plates were incubated at 37C and 5% CO2 for 16 hr. Then 1 uL of LiveBLAzer B/G FRET substrate was added using a Flying Reagent Dispenser, the plates were incubated at room temperature for 2 hours, and fluorescence intensity was measured by an Envision plate reader (PerkinElmer, Shelton, CT). For cell viability readout that measures cytotoxicity, 4 uL/well of CellTiter-Glo reagent was added into the assay plates using a FRD. After 30 min incubation at room temperature, the luminescence intensity in the plates was measured using a ViewLux (PerkinElmer) plate reader.
# Potency means the concentration at half of the fitted maximal effect.
Compound,Potency,"activity change, negative = cytotoxicity"
CCOC(=O)Nc1ccc(NCc2ccc(F)cc2)nc1N,inactive,–
CCO[Si](CCC1CCC2OC2C1)(OCC)OCC (stereo not given),inactive,–
CCCC(=O)O[C@]1(C(=O)CO)CC[C@H]2[C@@H]3CCC4=CC(=O)CC[C@]4(C)[C@H]3[C@@H](O)C[C@@]21C,inactive,–
CCN1CCC[C@H]1CNC(=O)c1c(O)c(Cl)cc(Cl)c1OC,inactive,–
Cc1ccc(=O)n(-c2ccccc2)c1,inactive,–
N=C(N)c1ccccc1,inactive,–
Cc1[nH]c(=O)c(C#N)cc1-c1ccc2nccn2c1,inactive,–
NS(=O)(=O)c1ccc(C(=O)O)cc1,inactive,–
FC1(F)C(F)(F)C(F)(F)C2(F)C(F)(F)C(F)(F)C(F)(F)C(F)(F)C2(F)C1(F)F (stereo not given),inactive,–
COC(=O)C1=C(C)NC(C)=C(C(=O)OC)C1c1ccccc1[N+](=O)[O-],inactive,–
CS(=O)(=O)O,inactive,–
Cc1cc2c(cc1S(N)(=O)=O)S(=O)(=O)CCC2,inactive,–
CCCCCCCCCCCCCC=O,–,2% [at 8.39 µM]
Nc1ccc(S(=O)(=O)Nc2ccnn2-c2ccccc2)cc1,inactive,–
CO/N=C(/C(=O)N[C@@H]1C(=O)N2C(C(=O)OCOC(=O)C(C)(C)C)=C(C)CS[C@H]12)c1csc(N)n1,inactive,–
OC1CCCCC1c1ccccc1 (stereo not given),inactive,–
CC(=O)Nc1c(I)cc(I)c(C(=O)O)c1I,inactive,–
NS(=O)(=O)c1cc(C(=O)O)cc(N2CCCC2)c1Oc1ccccc1,inactive,–
COCCc1ccc(OCC(O)CNC(C)C)cc1 (stereo not given),inactive,–
CC(C)NCCCC1(C(N)=O)c2ccccc2-c2ccccc21,inactive,–

Compound,Potency,"activity change, negative = cytotoxicity"
CCS(=O)(=O)c1ccc(OC)c(C(=O)OC)c1,inactive,–
CC(C)=CCCC(C)CC(=O)O (stereo not given),inactive,–
CC(=O)c1ccccc1O,inactive,–
CO[Si](CCCOCC1CO1)(OC)OC (stereo not given),inactive,–
CC(C)(CC(=O)O)C(=O)O,inactive,–
CCOC(=O)[C@H](CCc1ccccc1)N[C@@H](C)C(=O)N1[C@H](C(=O)O)C[C@@H]2CCC[C@@H]21,inactive,–
NC(=O)c1cn(Cc2c(F)cccc2F)nn1,inactive,–
Oc1ccc(C2CNCCc3c2cc(O)c(O)c3Cl)cc1 (stereo not given),inactive,–
COC(=O)CC(C)=O,inactive,–
CCn1ccnc1CC1COc2ccccc2O1 (stereo not given),inactive,–
CCOC(=O)c1c(C)n(C)c2ccc(O)cc12,inactive,–
CN1CC(=O)NC1=N,inactive,–
NC(=O)c1ccc([N+](=O)[O-])cc1,inactive,–
N=c1nc(N2CCCCC2)cc(N)n1O,inactive,–
CCOC(=O)CC(C)=O,inactive,–
CN(C)CCCN1c2ccccc2CCc2ccc(Cl)cc21,34.4 µM (active) and 29.8 µM (active),–
C[C@](N)(Cc1ccc(O)cc1)C(=O)O,–,2.75% [at 8.39 µM]
CCOc1ccc(C(=O)OCCN(CC)CC)cc1,inactive,–
Cc1cc(O)cc2c1O[C@](C)(CCC[C@H](C)CCC[C@H](C)CCCC(C)C)CC2,inactive,–
CC(C(=O)O)c1ccc(CC2CCCC2=O)cc1 (stereo not given),inactive,–
